Screening data from PubChem BioAssay.
In the library only some 13% were active in any assay of this set; here they are far more common.
KDM4E inh – qHTS Assay for Inhibitors of Human Jumonji Domain Containing 2E (JMJD2E); 230,000 compounds, 1.6% hits; Potency, µM (doses to about 57.1 µM), for inactives: top-dose activity change, negative = inhibition, actives largely listed as inhibitors; JMJD2E catalytic domain, FDH-coupled NADH fluorescence (FDH is formaldehyde dehydrogenase); Lysine-specific demethylase 4E (Homo sapiens), B2RXH2; active = well fitted inhibition curve with a large enough effect, not every such curve was filed as active; inconclusive = small, poorly fitted or top-dose-only effect, or another doubt; inactive = no such curve, though single readings can be large or run the other way;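 note: potency is the fitted concentration of half-maximal effect; 0% = wells with enzyme and -100% = buffer wells without enzyme; nearly all actives have a fitted effect of over 50% in size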
Target sequence (B2RXH2 1-337 limits assumed): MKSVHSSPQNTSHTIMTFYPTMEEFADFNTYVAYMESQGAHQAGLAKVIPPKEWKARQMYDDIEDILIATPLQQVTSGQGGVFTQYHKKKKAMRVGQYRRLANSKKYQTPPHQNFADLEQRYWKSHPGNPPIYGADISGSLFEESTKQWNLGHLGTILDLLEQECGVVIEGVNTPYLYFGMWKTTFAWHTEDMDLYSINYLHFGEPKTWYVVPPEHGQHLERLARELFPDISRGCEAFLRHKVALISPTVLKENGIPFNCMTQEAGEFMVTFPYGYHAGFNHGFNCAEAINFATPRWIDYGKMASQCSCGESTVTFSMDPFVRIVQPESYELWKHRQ
ALDH1A1 block – qHTS Assay for Inhibitors of Aldehyde Dehydrogenase 1 (ALDH1A1) | Aldehyde dehydrogenase 1A1 (Homo sapiens), P00352 | Purified ALDH1A1, NADH fluorescence, propionaldehyde substrate | Potency, µM (series often up to 75.3 µM), for the others: at the highest dose activity, negative = inhibition, hits mostly inhibitors | 220,000 compounds, 7.3% hits; active = well fitted inhibition curve with a large enough effect, not every such curve was filed as active; inconclusive = small, poorly fitted or top-dose-only effect, or another doubt; inactive = no such curve, though single readings can be large or run the other way;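 note: potency is the fitted concentration of half-maximal effect; plate controls were no enzyme wells and a reference inhibitor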
Lamin A splicing – qHTS Assay for Modulators of Lamin A Splicing. AID 1487, 2009. 200,000 compounds, 0.01% hits. Potency, µM (top dose mostly 46.1 µM), for inactives: at the highest dose ratio change, negative = inhibition, hits mostly inhibitors. HeLa LMNA splicing GFP/RFP minigene ratio, 48 h; active = well fitted inhibition curve with a large enough effect in the signal ratio, with a control signal flat, not every such curve was filed as active; inconclusive = small, poorly fitted or top-dose-only effect, or effect the other way, or a change in a side signal; the % refers to the signal ratio; note: potency is the fitted concentration of half-maximal effect; % is set by controls: 0 for no effect and ±100 for the full control effect
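Read-out is the ratio of GFP to DsRed2 object intensity, acquired by 488 nm laser-scanning cytometry on HeLa lamin A-EGFP minigene reporter cells. Compound incubation 48 hrs at 37 °C in Opti-MEM with 2% FBS; DMSO 0.5% final.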
G9a block – qHTS Assay for Inhibitors of Histone Lysine Methyltransferase G9a; G9a H3K9 monomethylation, AlphaScreen, 2 h; Potency, µM (series often up to 102 µM), without a hit: at the highest dose activity, negative = inhibition, usual class: inhibitors; 350,000 compounds, 8.8% hits; AID 504332, 2011; note: potency is the fitted concentration of half-maximal effect; % is set by controls: 0 for no effect and ±100 for the full control effect; nearly all actives have a fitted effect of over 75% in size
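Chemiluminescent proximity detection of H3K9 monomethylation, read after 10 min bead incubation in the dark. Reaction: 20 nM G9a, 500 nM biotin-H3K9 peptide, 20 uM SAM cofactor, 2 h, room temperature, following 15 min enzyme-compound preincubation.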
miR-21 reporter – qHTS Assay for Modulators of miRNAs and/orActivators of miR-21. HeLa miR-21 FLuc reporter, luciferase, 48 h. Potency, µM (highest dose often 38.3 µM), for the others: at the top dose activity change, positive = activation, most hits filed as activators. 340,000 tested, under 10 active. AID 2288, 2010;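 note: % of control where 0% means no effect; miR-21 action dims this reporter so a rising signal means less miR-21 action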
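HeLa miR-21-FLuc reporter line, endogenous miR-21; 2000 cells/well in DMEM/10% FBS; compound titration up to ~40uM final, 48 h, 37 degree Celsius; luciferase detection reagent, 15 min lysis, CCD luminescence.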
Sfp inh – qHTS Assay for Inhibitors of Bacillus subtilis Sfp phosphopantetheinyl transferase (PPTase). Biochemical Sfp PPTase activity, qHTS. Potency, µM, without a hit: largest response in the series, negative = inhibition, most hits filed as inhibitors. 310,000 compounds, 3.5% hits;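 note: the enzyme is Sfp with the accession as filed and its product quenches rhodamine fluorescence; potency is the fitted concentration of half-maximal effect; 0% = enzyme reaction without inhibitor and -100% = no enzyme wells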
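Step 1, compound plus 15 nM Sfp-PPTase, 15 min, room temperature. Step 2, add rhodamine-CoA (5 uM) and BHQ-2-YbbR (12.5 uM). Step 3, read 525/598 nm fluorescence at 0 and 30 min.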
* hit, by the source's call; ? = inconclusive; nt = no result shown; [ ] = remark or other dose. Unless noted, calls come from the whole dose curve; as a rule, active = well fitted curve in the direction sought with a large enough effect; inconclusive = small, poorly fitted or top-dose-only effect, or another doubt; inactive = no such curve, though single readings can be large; an effect the other way counts as inactive or inconclusive.

SMILES	KDM4E inh	ALDH1A1 block	Lamin A splicing	G9a block	miR-21 reporter	Sfp inh
CCc1cccc(C)c1NC(=S)NCc1cccn1C	7%	14µM*	8%	17%[59 µM]	1%	-4%
CSc1ccc(CNCc2ccc3c(c2)OCO3)cc1	nt	nt	nt	22µM*	-9%	-28%
COCc1ccc(CN2CCC(n3nccc3NC(=O)CCOc3ccccc3)CC2)o1	nt	nt	nt	nt	0%	10%
COCCCN=C(c1ccco1)n1c(=S)nc(-c2ccco2)n(CCCOC)c1=S	?	3.5µM*	?	7.9µM*	-27%	11µM*
COC(=O)c1[nH]c2c(c1C)C(=O)CC(c1ccccc1)C2 (stereo not drawn)	-1%	5%	?	8%[12.7 µM]	25%	25%
Cc1ccc(O)c(C(=O)c2cc(C#N)c(=O)n(-c3nccs3)c2)c1	?	8.9µM*	nt	nt	6%	50µM*
Cc1occc1C(=O)N/N=C/C1=C(N2CCOCC2)C(=C\c2ccc(Cl)cc2Cl)/CC1	4%	?	-1%	-2%[59 µM]	-43%	-3%
Cc1sc2ncnc(SCC(=O)N3CCCC3=O)c2c1C	4%	0.1µM*	1%	?	-3%	2%
C/C(=N/Nc1ncc(C(F)(F)F)cc1Cl)c1ccncc1	-1%	40µM*	nt	24%	-13%	56µM*
CC1=C(C(=O)NCc2ccccc2C)C2(CCCCC2)OC1=O	nt	nt	9%[46 µM]	-4%[59 µM]	-13%	nt
COc1ccc(Nc2nc(-c3cc4cccc(OC)c4oc3=O)cs2)cc1	?	22µM*	2%	45µM*	-41%	?
O=C(NCCc1ccccc1)C1c2ccccc2C(=O)N1Cc1cccs1 (stereo not drawn)	0%	13µM*	nt	39%	3%	-9%
Cn1ccnc1SCC(=O)c1ccc(Cl)cc1	-6%	14µM*	nt	50µM*	-48%	?
COc1ccc(N(CC(=O)NC2CC2)S(=O)(=O)c2ccccc2)cc1	nt	nt	nt	13%	0%	10%
O=[N+]([O-])c1ccc(CCO)cc1	nt	-5%	nt	nt	nt	nt
CCN(CC)S(=O)(=O)c1ccc(NC(=O)NCc2noc3ccc(C)cc23)cc1	nt	nt	nt	3%[59 µM]	?	nt
Cc1ccc(C)c(N2CCN(C(=O)c3cc4c(=O)n(Cc5ccccc5)ccc4nc3C)CC2)c1	nt	nt	?	5%[59 µM]	13%	nt
COc1ccc(N(CC(=O)Nc2ccc(C)c(C)c2)S(=O)(=O)c2ccc(C)cc2)cc1OC	nt	nt	nt	0%[59 µM]	-14%	nt
COc1ccccc1/C=C/C(=O)OCC(=O)NCc1ccco1	8%	?	-5%	4%[59 µM]	-6%	13%
COc1ccc(C2C=C(c3ccc(Br)cc3)Nc3nc(N4C(=O)CCC4=O)nn32)cc1 (stereo not drawn)	?	?	7%	35µM*	1%	-24%
O=C(NNC(=O)c1ccco1)c1csc(N2CCOCC2)n1	nt	nt	nt	7.1µM*	nt	nt
COc1ccc(NC(=O)Nn2cnnc2)cc1OC	nt	nt	nt	nt	-5%	6%
O=Nc1ccc2oc(=O)ccc2c1	-6%	0.13µM*	?	2.2µM*	nt	nt
O=c1oc2ccccc2c(O)c1/C=C1\C=Nc2ccccc21	-23%	13µM*	0%	nt	-9%	-5%
CCCn1c(-c2ccc(S(=O)(=O)N3CCOCC3)cc2)csc1=Nc1ccc(OCC)cc1	nt	nt	nt	13µM*	-1%	nt
COc1ccc(/C=N/NC(=O)CCN2CCN(c3ccccc3)CC2)c(OC)c1OC	3%	4%	?	6%	-9%	21%
